Where “and” joins values, the source holds several entries; their conditions need not be identical. Equal values may be shown once. The panel holds about 83,000 compounds, 20% with a hit somewhere; the sample as a whole holds those more often.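 Single-dose data. Exposure time 48 hours. Values below 10 considered active.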 Values without a mark were called inactive.
system: HS 578T breast; test: NCI-60 one-dose screen, 48 h (100 = growth as untreated, 0 = no growth, -100 = all killed); settings: 100 µM

For `O=C(Nc1c(Cl)cccc1Cl)Oc1cccc2cccnc12`, which growth is on record?
Its growth is 46.6%.

Which growth does the source give for `O=C(Nc1cccc(Br)c1)Oc1cccc2cccnc12` here?
Its growth is 79.3%.

Which growth does the source give for `O=C(O)c1c(Cl)c(Cl)c(Cl)c(Cl)c1-c1c2cc(I)c(=O)c(I)c-2oc2c(I)c(O)c(I)cc12` here?
Its growth is 27.5%.

system: NCI/ADR-RES ovarian; test: as above; settings: 10 µM

Which growth does the source give for `CN(C)C(=O)c1ccc(SC(=S)NCc2ccccc2)cc1` here?
The growth was 111%.

Which growth does the source give for `COc1ccc(-c2cscc2N)cc1` here?
The growth was 77.8%.

For `O=C(Nc1c(Cl)cccc1Cl)Oc1cccc2cccnc12`, which growth is on record?
Its growth is 13.5%.

`O=C(Nc1cccc(Br)c1)Oc1cccc2cccnc12` was tested. Which growth did it give?
Its growth is 103%.

How did the growth turn out when `O=C(O)c1c(Cl)c(Cl)c(Cl)c(Cl)c1-c1c2cc(I)c(=O)c(I)c-2oc2c(I)c(O)c(I)cc12` was run?
Its growth is 103% and 98% and 109%.

From PubChem BioAssay (NCI)
